# UHRF1 MBD2 ctr: UHRF1 methylated DNA binding inhibitors, primary screen, counter-screen for MBD2 inhibitor project, biochemical, TR-FRET, human UHRF1, single concentration; E3 ubiquitin-protein ligase UHRF1 (Homo sapiens), Q96T88; AID 687016, 2013; inhibition, % at 4.4 µM; actives 0.75% (n = 370,000); UHRF1 binding to methylated oligo; in the data active means inhibition above about 21%;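 further: UHRF1 SRA domain binding a hemimethylated CpG hairpin DNA probe; 0% = median of test compound wells and 100% = reference inhibitor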
# Target sequence (Q96T88 whole entry, looked up, the tested form may be a part): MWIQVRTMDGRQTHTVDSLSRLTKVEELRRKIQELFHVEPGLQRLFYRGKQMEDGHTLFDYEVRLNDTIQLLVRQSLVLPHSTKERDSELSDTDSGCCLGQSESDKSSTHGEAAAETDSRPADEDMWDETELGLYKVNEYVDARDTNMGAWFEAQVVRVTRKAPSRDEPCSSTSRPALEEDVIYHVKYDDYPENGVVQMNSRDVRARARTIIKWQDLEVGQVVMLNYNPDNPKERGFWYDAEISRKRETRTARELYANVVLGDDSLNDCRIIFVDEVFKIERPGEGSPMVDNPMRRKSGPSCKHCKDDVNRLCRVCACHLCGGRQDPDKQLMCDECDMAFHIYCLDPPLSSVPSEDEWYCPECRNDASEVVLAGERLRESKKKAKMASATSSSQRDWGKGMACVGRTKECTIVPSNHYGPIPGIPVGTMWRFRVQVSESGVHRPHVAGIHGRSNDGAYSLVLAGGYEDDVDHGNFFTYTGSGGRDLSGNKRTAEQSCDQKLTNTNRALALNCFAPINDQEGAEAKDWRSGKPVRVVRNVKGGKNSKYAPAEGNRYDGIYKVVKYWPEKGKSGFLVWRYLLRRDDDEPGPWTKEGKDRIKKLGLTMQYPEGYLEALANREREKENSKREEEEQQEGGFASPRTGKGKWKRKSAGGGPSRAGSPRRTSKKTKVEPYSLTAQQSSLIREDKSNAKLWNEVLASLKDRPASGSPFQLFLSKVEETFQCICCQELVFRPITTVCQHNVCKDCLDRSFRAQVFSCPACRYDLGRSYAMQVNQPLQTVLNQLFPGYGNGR
# LEDGF integ inh: blockers of LEDGF/p75-dependent integrase strand transfer – biochemical, TR-FRET, high throughput, primary screen; HIV-1 integrase (with human LEDGF/p75); TR-FRET IN-LEDGF/p75 DNA integration, Eu/Cy5; inhibition, % at 3.7 µM; actives 0.64% (n = 370,000); AID 743269, 2014;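 active means inhibition above the screen-wide mean plus 3 SD, cut at about 13% in these data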;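 further: signal is the Cy5 over europium emission ratio at 671 and 618 nm; 0% = plate median of compound wells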
# TCR-CD3 inh: inhibitors of human TCR-CD3 interaction, primary screen, biochemical, fluorescence, TAMRA-labeled TCR probe. actives 0.37% (n = 360,000). inhibition, % at 9.4 µM. AID 651800, 2012; in the data active means inhibition above about 19%;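 further: recombinant mutant TCR 2C K166C tagged with TAMRA read by polarization; 0% = receptor in buffer alone and 100% = receptor with positive control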
# MBD2 DNA inh: inhibitors of MBD2 binding to methylated DNA, primary screen, biochemical, TR-FRET, DNA-binding domain, human. Methyl-CpG-binding domain protein 2 (Homo sapiens), Q9UBB5. MBD2 binding to methylated oligonucleotide. actives 0.31% (n = 370,000). inhibition, % at 4.4 µM. AID 686964, 2013; in the data active means inhibition above about 13%
# Rin1-Abl PPI inh: inhibitors of Rin1-Abl protein binding, primary screen, biochemical, TR-FRET | inhibition, % at 7.35 µM | actives 0.4% (n = 360,000); in the data active means inhibition above about 5%, passing the limit was not always enough
# * marks the source's active call; other numbers are inactive results; / = no result shown. In the library only some 2% were active in any assay of this set; here they are far more common.
SMILES,UHRF1 MBD2 ctr,LEDGF integ inh,TCR-CD3 inh,MBD2 DNA inh,Rin1-Abl PPI inh
COc1ccc(CN(C)C(=O)COC(=O)c2cc([N+](=O)[O-])ccc2N2CCCC2)c(OC)c1OC,-4,-1,6,-5,1
COC(=O)C1=C(C)N(Cc2ccc(C(F)(F)F)cc2)C(=NCc2ccccc2)NC1c1ccccc1 (stereo not drawn),4,-1,-3,-3,/
COc1ccc(C(=O)N/N=C/c2cc3ccccc3[nH]c2=S)cc1,-12,3,30*,-13,-3
O=C(O)CCCC(=O)Nc1ccccc1C(=O)O,0,16*,7,1,0
CCOc1ccc(NC2=CC(=O)C(=O)c3ccccc32)cc1,-8,23*,10,-26,-10
CC(C)N1CCC(N2CCN(Cc3cccc4nonc34)CC2CCO)CC1 (stereo not drawn),79*,-13,-5,-2,-2
Cc1ccsc1C(=O)OCC(=O)N(C)C1CCCCC1,0,-4,-5,-3,6
COCCN(C(=O)COC(=O)Cc1coc2cc(C)ccc12)c1c(N)n(Cc2ccccc2)c(=O)[nH]c1=O,3,7,3,1,-2
O=C(O)c1ccc(-c2ccc(/C=c3/sc4nc5ccccc5n4c3=O)o2)cc1Cl,40*,8,6,8,1
Cc1cc(C)nc(SCC(=O)c2ccc(O)c(O)c2)n1,3,11,9,1,3
COc1ccc(Cc2nnc(SCC(=O)NC3CCCC3)o2)cc1,45*,1,6,1,2
O=C(Cn1ncc2c1-c1ccccc1OC2)Nc1nc2ccccc2s1,-2,-4,19*,-1,1
O=C(Cn1cc(COc2ccc(C(=O)c3ccccc3)cc2)nn1)c1ccc(O)cc1,22*,-1,-2,10,-3
CCc1nc2ccc(C(=O)N3CCN(C(=O)c4ccco4)CC3)cn2c1N(C=O)Cc1ccc(OC)cc1,0,-5,-2,1,3
CS(=O)(=O)N(CC(=O)NC1CCCCCC1)Cc1ccccc1,6,4,-1,0,-3
COC(=O)c1ccc2nc(-c3ccc(C)cc3)c(Cc3cccc(Cl)c3)n2c1,11,1,4,-5,/
O=C1CSC(=S)N1/N=C/c1ccc(O)c(O)c1O,/,/,/,/,30*
COc1ccc2c(CN3CCCCC3)cc(=O)oc2c1,21*,-1,-2,8,-4
CCOc1ccc(CCNC(=O)Nc2ccccc2C)cc1OCC,21*,-8,-6,-1,1
COc1cc(/C=N/n2nnnc2N)ccc1OC(C)=O,2,-1,-10,6,0
Cc1ccccc1NC(=O)NCc1ccccn1,1,1,7,-3,-3
COC(=O)C1CCc2c(ccc3c2CCCC3)C1=O (stereo not drawn),7,8,3,0,1
CCOC(=O)C1=CN(Cc2ccco2)S(=O)(=O)N(C)C1CC (stereo not drawn),22*,6,2,2,-3
COCCNC(=O)C1(C)CCN(C(=O)c2ccc(C(F)(F)F)nc2C)C1 (stereo not drawn),3,3,2,-2,-1
CC(=O)Nc1ccc(NC2=C/C(=N/S(=O)(=O)c3cccs3)c3ccccc3C2=O)cc1,3,50*,2,-6,4
SMILES,UHRF1 MBD2 ctr,LEDGF integ inh,TCR-CD3 inh,MBD2 DNA inh,Rin1-Abl PPI inh
CSc1ccccc1NC(=O)CN(C)C(=O)CCc1c[nH]c2ccccc12,21*,-5,-8,5,-2
Cc1csc(N=Cc2ccc([N+](=O)[O-])o2)n1,22*,21*,9,10,3
O=S(=O)(Nc1cc(Sc2ncn[nH]2)c(O)c2ccccc12)c1ccccc1,11,34*,2,-4,7
CSc1nc(SCCO)c2sc3nc(-c4ccco4)c4c(c3c2n1)CC(C)(C)OC4,3,8,-2,8,-8
Cc1ccc(NC2=C/C(=N/S(=O)(=O)c3cccs3)c3ccccc3C2=O)cc1C,-3,5,10,1,-4
CCOC(=O)N1CCN(S(=O)(=O)N2CCCC(C(=O)NCc3ccc(C)cc3)C2)CC1 (stereo not drawn),-1,-1,-2,-2,3
Cc1ccc(N2CCN(c3ccc(NC(=O)CCC(=O)O)cc3)CC2)cc1,-2,0,4,-2,-4
CCOC(=O)C1=CN(Cc2cccc(F)c2)S(=O)(=O)N(CC)C1c1ccc(Br)cc1F (stereo not drawn),21*,12,4,13,-3
O=C(CSc1nccc(=O)[nH]1)NCc1ccco1,34*,2,0,2,1
COc1ccc(C2NCCc3c2[nH]c2ccccc32)cc1CN1CCc2cc(OC)c(OC)cc2C1C (stereo not drawn),/,/,/,/,7.3*
OC[C@H]1O[C@@H](n2cnc3c(Nc4ccccc4)ncnc32)[C@H](O)[C@@H]1O,-1,-4,0,2,-1
O=C1[C@@H](Oc2ccccc2)[C@@H](c2ccccc2)N1c1ccccc1,22*,1,8,11,1
C[C@H]1CN([C@@H](C)CO)C(=O)CCCn2cc(nn2)CO[C@@H]1CN(C)S(=O)(=O)c1cn(C)cn1,1,-2,-2,1,/
COc1ccc(C)cc1S(=O)(=O)N(CC(=O)Nc1cccc([N+](=O)[O-])c1)c1ccccc1,31*,-5,-1,4,0
COc1ccc(CCN2CCCC(CN(C)Cc3cc(Cl)c(O)c(OC)c3)C2)cc1 (stereo not drawn),54*,1,5,-1,1
CCOC(=O)N1CCN(C(=O)C2CCN(C(=O)Nc3ccccc3)CC2)CC1,-1,6,3,-5,3
CNC(=O)COC(=O)c1cc(SC)ccc1Cl,26*,-1,4,-1,-2
Cc1onc(-c2ccccc2)c1C(=O)OCC(=O)NC(C)c1ccc(Cl)cc1 (stereo not drawn),1,1,-5,-1,4
O=C(Nc1ccc2nc(-c3ccco3)c(-c3ccco3)nc2c1)N1CCN(c2ccccn2)CC1,4,24*,34*,4,-1
Cc1ccc(C(C)C)cc1OCC(=O)Nc1nnc(C2CC2)s1,27*,1,2,4,1
CC1(C#CC[N+]2(C)CCCCC2)CCC2C(O1)c1ccccc1OC2(C)C (stereo not drawn),24*,5,4,8,0
N#Cc1c(-c2ccco2)ccn(Cc2cccc(F)c2)c1=O,23*,5,7,8,-2
CCNCc1ccccc1OCc1ccccc1,1,0,0,1,-1
CCNc1ccc([N+](=O)[O-])cc1,41*,3,-3,-2,-2

# From PubChem
